The campaign covered roughly 65,000 compounds. Fewer than 10 were called active.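 How the source made its calls: active means at 10 µM dose, initial 340 nm absorbance at least 2 fold that of control wells; inactive means change under 2 fold.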 A selection follows.
Experiment: compound light absorbance at 340 nm, profiling panel, artefact control, biochemical, MLSMR library, data from PS, PMK, MK assays (AID 708);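 further: initial absorbance extrapolated from kinetic A340 decline of NADH oxidation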
Conditions: compound absorbance at 340 nm, fold over control; at 10 µM; hits give high values

Fold change, inactive:
CCCc1cc(=O)[nH]c(SCC(=O)OCc2ccccc2)n1 1.02, CCOC(=O)C1=C(C)N=c2s/c(=C\C(=O)OC)c(=O)n2C1c1ccc(OC)cc1 (stereo not given) 1.09, CCOC(=O)C1CCCN(Cc2nc(N)nc(Nc3ccc(C)cc3)n2)C1 (stereo not given) 1, CN(C)CCNC(=O)C(C(=O)c1ccccc1)n1ccccc1=O (stereo not given) 1.03, COCCNC(=S)c1ccc(OC)cc1 1.01, CCOC(=O)CSc1nnc(-c2cccc(Br)c2)o1 1.02, N#Cc1nc(N)nc(N(c2ccccc2)c2ccccc2)n1 1, Cc1ccccc1N1C(=O)C2ON(c3ccccc3)C(c3ccncc3)C2C1=O (stereo not given) 0.99, O=C(CCN1C(=O)c2ccccc2C1=O)NCCN1CCOCC1 0.99, COc1ccccc1-c1cc(C(=O)NCCCn2ccnc2)no1 0.99, NC(=O)Cn1c(=O)oc2ccccc21 0.97, O=C(Cn1c(=O)sc2ccccc21)Nc1nc2c(s1)CCCC2 1.03, O=C(Cn1nc(C(F)(F)F)c2c1CCC2)NCc1ccc(F)cc1 1.04, Cc1ccc(Oc2ccc(N)cc2)cc1 1.02, CCOC(=O)N1CCN(C(=O)CSc2nnc(-c3c[nH]c4ccccc34)n2CCOC)CC1 1.06, Cc1ccc(N2CCN(S(=O)(=O)N(C)C)CC2)cc1Cl 1.01, O=S(N1CCCCCC1)C12CC3CC(CC(C3)C1)C2 (stereo not given) 0.99, CC(C)OC(=O)CN1C(=O)c2ccccc2C1=O 1.01, CCS(=O)(=O)N1CCC(C(=O)N2CCN(c3ccccc3)CC2)CC1 1.02, CC1(C)CC(=O)c2sc(N)nc2C1 1.11, O=C(NCc1ccco1)c1cnn2c(C(F)(F)F)cc(-c3ccco3)nc12 1.04, CC1CCCN(c2ccc(C(=O)NCCc3ccccc3)cn2)C1 (stereo not given) 1.04, O=C(c1ccc2c(c1)C(=O)N(c1ccc(Cl)cc1)C2=O)N1CCN(c2ccccn2)CC1 1, Cc1ccc2c(c1)c1ncn(CCC3=CCCCC3)c(=O)c1n2C 1, CCNc1nc(SCCOc2ccccc2)nc(N(C)C)n1 1.04, CCC(C(=O)NC1CCCC1)N(C(=O)c1snc(C(N)=O)c1N)c1ccc2c(c1)OCCO2 (stereo not given) 1.1, COc1ccc(C(=O)N(CCN2CCOCC2)CC(=O)NC2CCCC2)cc1OC 0.98, OCCCN1c2ccccc2Nc2nnc(-c3ccccc3)cc21 1.04, COc1ccccc1-c1cc(C(=O)N2CCCCC2)no1 1.02, Cc1ccc2nc(-c3ccc(SCC(=O)Nc4cc(C)on4)nc3)[nH]c2c1 1.14, CCNS(=O)(=O)c1ccc(NC(=O)Nc2cccc(OC)c2)cc1 1.06, O=C(NC1CCCC1)c1ccc(Br)s1 1.03, CCOC(=O)CSc1nnc(CNC(=O)Cc2ccccc2)n1-c1ccccc1OC 0.99, CCOc1ccc(C(CC(=O)O)NC(=O)COc2ccccc2)cc1 (stereo not given) 1.03, CCCC1C(c2ccccc2)C(C#N)(C#N)C2(C#N)CC1(N)NC2=O (stereo not given) 1.02, C#CCNc1nc(C(C)C)nc2c1nnn2Cc1ccccc1F 1.04, CN(C)/C=C1\C=C(c2ccccc2)OC1=O 1.21, O=C(c1cnn2ccccc12)N1CCc2ccccc21 1.12, CCOc1ccc(Cn2nnc(C(=O)Nc3ccc(OC)cc3OC)c2N)cc1 0.98, COc1ccc(NC(=O)c2cccc(NC(=O)c3ccco3)c2)c(OC)c1 1.07, O=C(NCCc1ccccn1)c1ccc(COc2ccccc2)o1 0.98, CCOC(=O)C1CCN(C(=O)Nc2ccc(Cl)cc2)CC1 1.01, COc1cccc(N(CC(=O)NC2CCCC2)C(=O)Cn2nnc(-c3ccc(C)cc3)n2)c1 1.01, Cc1nc(SCC(=O)Nc2cc(C)on2)c2c3c(sc2n1)CCCC3 1.02, CC1CCN(Cc2nc3c(c(=O)n(C)c(=O)n3C)n2CCc2ccccc2)CC1 0.98, NC(=O)COc1ccc2c3c(c(=O)oc2c1)CCCCC3 1.15, CCc1cc(=O)oc2cc(OCC(=O)N3CCCc4ccccc43)ccc12 1.08, CCOC(=O)N1CCC(NC(=O)CCc2cn(C)c3ccccc23)CC1 0.98, Cc1ccnc(N2C(=O)c3ccccc3C2Nc2ccc3c(c2)OCCO3)c1 (stereo not given) 1.06, CCOc1ccc(-c2cn(S(=O)(=O)c3cccc4nsnc34)nc2N)cc1 0.98, c1ccc(-n2ncc3c2ncn2c(CSc4nc5ccccc5s4)nnc32)cc1 1.06, c1ccc2c(CNn3cnnc3)cccc2c1 1.05, Cc1ccc(C(=O)NCC2CCCO2)o1 (stereo not given) 1.04, CCn1c(CSc2nncn2-c2ccc(OC)cc2)nc2cc(S(=O)(=O)N(C)C)ccc21 0.96, CC(C)(O)C#Cc1ccc(C(=O)N2CCC(C(N)=O)(N3CCCCC3)CC2)cc1 1.04, CCN(CC)S(=O)(=O)c1ccc2nc(COC(=O)c3n[nH]c4ccccc34)[nH]c2c1 1.03, COc1cccc(-c2nnc(NC(=O)c3ccc(S(=O)(=O)N(CC(C)C)CC(C)C)cc3)o2)c1 1.06, CC12COC3(C(=O)Nc4ccc(Cl)cn4)CC1CCC32C (stereo not given) 1.04, Cc1nc(N2CCCC2C(=O)O)c2oc3ccccc3c2n1 (stereo not given) 1.02, CCCCN(CC)CCCNC(=O)CS(=O)(=O)Cc1nc(-c2cccc(OC)c2)oc1C 1, CC(=O)Nc1cccc(Oc2cc(C#N)c(C#N)cc2N2CCOCC2)c1 1.1, Cn1c2ccccc2c2c(C(=O)N3CCN(c4ccc(F)cc4)CC3)cn(C3CCCC3)c(=O)c21 1.05, COc1ccc(CCNS(=O)(=O)c2ccc(C(=O)NCc3ccco3)cc2)cc1OC 0.99, Cc1ccc(S(=O)(=O)NC(C)C(=O)Nc2ccccc2C(=O)N2CCCC2)cc1 (stereo not given) 0.96, COc1ccc(-n2nnnc2SCC(=O)c2ccc(OC)c(OC)c2)cc1 1.03, Cn1cnc2c1c(=O)n(Cc1c(Cl)cccc1Cl)c(=O)n2C 1.04, Cc1cc(C(=O)NCCCc2ccccc2)no1 1, COc1ccc(C(=O)Cn2nnc(-c3ccc(N4CCOCC4)cc3)n2)cc1OC 1, CCOc1cccc(-c2nn3c(-c4ccccn4)nnc3s2)c1 1.01, O=C(CN1CCN(C(=O)c2ccco2)CC1)Nc1ccc(Cl)c(C(F)(F)F)c1 1
